# The list is not random: actives were taken first. Their share in the collection is about 2.1%.
# GSH fluor: compound fluoresces at 488/530 nm on GSH beads; 0.25% of 190,000 active; fluorescence (KMESF) at 10 µM; AID 1776; GSH beads flow cytometry, compound fluorescence 488/530 nm; stronger effect = higher value; in the data active means fluorescence above about 89;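 further: glutathione beads carrying GST-tagged Bcl family fusion proteins plus one bare bead set; values are compound well signal with DMSO vehicle wells as background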
# Avidin bead fluor: avidin bead compound fluorescence profile; fluorescence (KMESF) at 10 µM; AID 1775; Avidin beads, compound fluorescence 488/530 nm, flow cytometry; stronger effect = higher value; 0.38% of 220,000 active; in the data active means fluorescence above about 47
# HMGR II inh: E. faecalis class II HMG-CoA reductase inhibition | purified E. faecalis HMGR, NADPH absorbance 340 nm kinetic | inhibition, % at 10 µM | 0.41% of 190,000 active | AID 1066;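 active means inhibition above a set limit, the median over all tested compounds plus 3 SD, cut at about 9.5% in these data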;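 further: enzyme runs in reverse so mevalonate oxidation gives rising NADPH absorbance; 0% = complete reaction with DMSO and 100% = background rate lacking mevalonate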
# PGE2 EP2 inh: blocks the human prostaglandin E2 receptor EP2; P43116; C6 glioma cells expressing human EP2, cAMP TR-FRET; cells stimulated with saturating PGE2; inhibition, % at 25 µM; 0.52% of 260,000 active; AID 1422;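 active means percent inhibition above 40 after rounding to a whole number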;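 further: rat C6 glioma host cells with rolipram phosphodiesterase inhibitor present; the protocol text gives 20 µM as final concentration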
# Target sequence (P43116 whole entry, looked up): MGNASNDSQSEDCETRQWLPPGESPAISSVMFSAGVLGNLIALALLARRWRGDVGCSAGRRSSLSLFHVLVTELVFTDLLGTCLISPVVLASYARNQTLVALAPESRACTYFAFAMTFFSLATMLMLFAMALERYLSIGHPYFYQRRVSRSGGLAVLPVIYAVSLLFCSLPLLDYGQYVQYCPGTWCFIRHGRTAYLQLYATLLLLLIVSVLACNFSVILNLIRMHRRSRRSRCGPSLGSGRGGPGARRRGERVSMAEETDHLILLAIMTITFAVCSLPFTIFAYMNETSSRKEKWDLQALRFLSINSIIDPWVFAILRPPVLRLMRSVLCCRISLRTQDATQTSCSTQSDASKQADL
# EP2 mod: EP2 receptor (human) modulation; EP2-expressing cells, cAMP HTRF FRET, PGE2 co-stimulation; induction, % at 25 µM; 0.83% of 260,000 active; AID 940;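 active means compounds whose cAMP rise, as percent of the full-agonist control response, exceeds 60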;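 further: rat C6 glioma line stably carrying human EP2 under a CMV promoter; the protocol text gives 20 µM as final concentration; 100% = response of wells given 1 µM PGE2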
# Numbers without * were called inactive; · = no result shown.
SMILES,GSH fluor,Avidin bead fluor,HMGR II inh,PGE2 EP2 inh,EP2 mod
O=C1c2ccccc2C(=O)N1CCN1CCOCC1,20,233*,-9,4,-3
O=C(CN(Cc1ccccc1)S(=O)(=O)c1ccccc1)N1CCOCC1,11,8,-4,7,10
O=c1oc2c(CN3CCOCC3)c(O)ccc2c2c1CCC2,24,15,1,4,13
N#Cc1c(Cl)c(Cl)c2nnc(-c3ccc(Br)cc3)n2c1Cl,9,11,1,118*,-50
CCc1ccccc1NC(=O)CSc1nc2ccc(OC)cc2cc1C,·,·,·,22,70*
CCOC(=O)C(C)n1ncc2c3sc(C)cc3n(Cc3ccc(F)cc3)c2c1=O (stereo unspecified),·,·,·,·,65*
O=C(NCC1CCCO1)/C(=C\c1cccc([N+](=O)[O-])c1)NC(=O)c1ccccc1 (stereo unspecified),16,9,-4,3,-4
Cc1nonc1CC(=O)N[C@H](Cn1nc(-c2ccc(F)c(F)c2)ccc1=O)C(C)C,·,·,·,·,-2
COc1cc(C2/C(=C(/O)c3ccc(OCC(C)C)cc3)C(=O)C(=O)N2CCN(C)C)ccc1O (stereo unspecified),262*,8,-4,9,1
CCOC(=O)c1cc(-c2ccccc2)sc1NC(=O)CC,16,7,-5,8,23
O=C(NCCCn1ccnc1)c1cc(-c2ccc(Cl)cc2Cl)on1,·,·,·,13,-118
COc1ccc(CCNc2oc(-c3cccc4ccccc34)nc2P(=O)(OC)OC)cc1OC,6,2,-10,6,-6
c1ccc(-c2cnc(-c3ccc(-c4ncc(-c5ccccc5)o4)cc3)o2)cc1,·,·,·,45*,12
O=C(CN1C(=O)c2ccccc2C1=O)OCC(=O)N1CCc2ccccc2C1,268*,8,-3,8,17
COc1ccc(/C(O)=C2/C(=O)C(=O)N(CCN3CCOCC3)C2c2ccc(OC)cc2OC)c(C)c1 (stereo unspecified),·,·,·,6,-18
O=C(O)CCC/C=C\C[C@@H]1[C@@H](/C=C/[C@H](O)C2Cc3ccccc3C2)[C@@H](F)C[C@@H]1O,·,·,·,9,16
COc1ccc(/C=C/C(=O)c2cc(O)ccc2O)cc1,·,·,·,50*,-49
COc1cc(/C=N/NC(=O)c2ccc(COc3ccccc3Cl)o2)cc(Br)c1O,7,5,-2,75*,-68
CCC(c1nnnn1C1CCCC1)N(Cc1ccccc1)Cc1cc2cc(OC)ccc2[nH]c1=O (stereo unspecified),·,·,·,15,74*
CCOC(=O)Nc1cccc(Nc2ccccc2)c1,57,7,-5,6,62*
CCC(=O)Nc1ccc(C(O)CN2CCC3(CC2)CC(O)c2cc(C)ccc2O3)cc1 (stereo unspecified),·,·,·,7,-10
COCCNC(=S)N(Cc1ccc(OC)cc1)Cc1cc2cc(C)ccc2[nH]c1=O,·,·,·,9,-3
COc1cc(OC)cc(C(=O)N2CCC(C(=O)NCc3ccc(C)cc3)CC2)c1,·,·,·,10,-31
c1ccc(-c2nccnc2-c2ccccc2)cc1,·,9,·,6,54
COC(=O)n1c(=S)oc2cc(Cl)ccc21,4,8,-2,2,43
SMILES,GSH fluor,Avidin bead fluor,HMGR II inh,PGE2 EP2 inh,EP2 mod
Cc1ccccc1/C=C\c1nc2ccccc2c(=O)n1Cc1ccccc1,21,12,-1,10,63*
CC1(C)Cc2nc(NCCN3CCOCC3)c(C#N)cc2CO1,33,12,-1,9,23
CCN(CC)P(=O)(Nc1ccc(C)cc1Br)c1ccc(N(C)C)cc1NC(=O)c1ccco1 (stereo unspecified),10,9,-1,15,65*
CC1(C)CC[C@]2(CO)[C@@H](O)C[C@]3(C)C(=CCC4[C@@]5(C)CC[C@H](O)C(C)(C)C5CC[C@]43C)[C@@H]2C1 (stereo partly specified),·,·,·,53*,·
Cc1ccc(C(=O)CSc2nnc(COc3cccc4ccccc34)o2)cc1,·,·,·,3,-60
CCOC(=O)CCC(NC(=O)CC(=O)NC(CCC(=O)OCC)C(=O)OCC)C(=O)OCC (stereo unspecified),25,12,10*,11,25
Cn1c(-c2ccccc2)nc2cc(N)ccc21,·,·,·,25,-32
CC(=O)N(Cc1cccs1)Cc1cc2cc(C)cc(C)c2[nH]c1=O,·,·,·,12,-2
Clc1ccccc1C1CC(c2ccccc2)=Nc2ccccc2N1 (stereo unspecified),·,5,·,7,62*
C[C@H](Cn1nnc2ccccc21)NC(=O)Cn1cnc2ccccc2c1=O,·,·,·,4,-19
COc1ccc(C2=NN3C(C2)c2ccccc2OC32CCN(C)CC2)cc1 (stereo unspecified),·,·,·,12,-46
Cc1cc(-c2ccccc2)n2ncc(-c3ccccc3)c2n1,16,12,-6,18,62*
Cc1ccc(NC(=O)C(=O)NNC(=O)c2cccs2)cc1,9,20,10*,16,2
C=CCNC(=O)c1c(NC(=O)c2ccc(OC)c(OC)c2)sc2c1CCCC2,·,·,·,7,66*
O=C(CSc1ncnc2c1oc1ccccc12)Nc1ccc2c(c1)OCCO2,19,7,-2,6,21
C=C[C@@]1(C)CC(=O)[C@@]2(O)[C@](C)(O1)[C@@H](OC(C)=O)[C@@H](O)C1C(C)(C)CC[C@H](O)[C@@]12C (stereo partly specified),·,·,·,8,104*
Cc1ccc(N2CCN(CC(O)c3ccc4c(c3)OCCCO4)CC2)c(C)c1 (stereo unspecified),·,·,·,1,-39
CCc1ccc(C2C(C#N)=C(N)Oc3n[nH]c(-c4cc(C)sc4C)c32)cc1 (stereo unspecified),·,·,·,5,-9
O=C(Nc1ccc2c(c1)OCCO2)C1CCCN1S(=O)(=O)c1ccc(Cl)cc1 (stereo unspecified),261*,7,-1,0,-9
Cc1sc2nc3c4ccccc4c(NCc4ccco4)nn3c(=O)c2c1C,8,65*,-1,11,50
CC(C)N(C(=O)c1ccccc1-c1ccccc1)C(C)C,42,8,-2,18,63*
CCOc1ccccc1C1Nc2ccccc2-c2cc(C)nn21 (stereo unspecified),·,·,·,13,62*
CCc1nc2sc3c(=O)[nH]cnc3c2c2c1CSC(C)(C)C2,·,6,·,9,49
COc1ccc(CN2CCC(O)(c3ccccc3)C2)cc1Cn1ccnc1 (stereo unspecified),·,·,·,3,-64
CN1CCC[C@H](C(=O)OCC(=O)[C@]2(O)CC[C@@H]3[C@H]4CCC5=CC(=O)CC[C@@]5(C)[C@@H]4[C@@H](O)C[C@]32C)C1,·,·,·,53*,10
SMILES,GSH fluor,Avidin bead fluor,HMGR II inh,PGE2 EP2 inh,EP2 mod
CC(=O)N(c1nc(CCl)cs1)c1ccc(C)cc1C,22,13,-8,10,62*
COc1ccc(C(=O)N2CCC(C(=O)c3nc4ccccc4s3)CC2)cc1OC,·,·,·,·,-45
Cc1ccccc1-n1cnnc1SCC(=O)N1CCN(c2ccccc2)CC1,15,50*,0,12,11
CNCc1ccccc1Sc1cc(O)ccc1O,16,12,-5,106*,-3
CCOc1ccc(N2CC(C(=O)OCC(=O)Nc3ccccc3F)CC2=O)cc1 (stereo unspecified),·,·,·,12,-72
O=C(CN1CCN(c2cccc(Cl)c2)CC1)Nc1ccccc1Br,·,·,·,13,-127
CCCNC(=O)Cn1nc(C)n2c(cc3sccc32)c1=O,·,·,·,·,-7
C[C@H](CCC(=O)O)[C@H]1CC[C@H]2[C@@H]3CC[C@@H]4C[C@H](O)CC[C@]4(C)[C@H]3C[C@H](O)[C@]12C,·,·,·,12,·

# Assay outcomes deposited in PubChem by several laboratories.
